Compounds with a hit are over-represented: about 18% of the library has one in this group of screens.
DT40 TDP1 no CPT = qHTS for Inhibitors of human tyrosyl-DNA phosphodiesterase 1 (TDP1): qHTS in cells in absence of CPT | DT40 Tdp1-/- hTDP1 cells, no CPT, ATP luminescence, 48 h | Potency, µM (highest dose often 46.2 µM), without a hit: at the top dose activity change, negative = growth inhibition, actives largely listed as inhibitors | actives 15% (n = 420,000); also: potency is read from the fitted curve at half-maximal effect; nearly all actives have a fitted effect of over 55% in size
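DT40 Tdp1-/-;hTDP1 cells, no CPT (DMSO vehicle only), 400 cells/well; compounds pin-transferred; ≥48 hr, 37 °C; CellTiter-Glo 30 min RT dark, luminescence read.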
Six1-Eya2 blk = blocks human Six1 binding to Eya2 | Q15475+O00167 | AlphaScreen GST-Six1/His-Eya2 binding, biochemical; stronger effect = lower value | activity change, % (no concentration beside the values) | actives 0.56% (n = 360,000) | AID 651725; in the data active = activity change below about -65%; inconclusive = mostly about -30% to -63%
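AlphaScreen with GST-Six1 and His-Eya2 (5X mix: 250 nM and 500 nM), glutathione donor and nickel acceptor beads; buffer 50 mM Tris pH 8.0, 300 mM NaCl, 1 mM TCEP; 1 h at 37 C in the dark.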
TDP1 block = blocks human tyrosyl-DNA phosphodiesterase 1; Q9NUW8; recombinant TDP1, AlphaScreen DNA substrate cleavage; Potency, µM (titrated, usually from 130 µM), for inactives: at the highest dose activity change, negative = inhibition, usual class: inhibitors; actives 0.28% (n = 350,000); also: potency is read from the fitted curve at half-maximal effect; nearly all actives have a fitted effect of over 40% in size
Target sequence (Q9NUW8 whole entry, looked up): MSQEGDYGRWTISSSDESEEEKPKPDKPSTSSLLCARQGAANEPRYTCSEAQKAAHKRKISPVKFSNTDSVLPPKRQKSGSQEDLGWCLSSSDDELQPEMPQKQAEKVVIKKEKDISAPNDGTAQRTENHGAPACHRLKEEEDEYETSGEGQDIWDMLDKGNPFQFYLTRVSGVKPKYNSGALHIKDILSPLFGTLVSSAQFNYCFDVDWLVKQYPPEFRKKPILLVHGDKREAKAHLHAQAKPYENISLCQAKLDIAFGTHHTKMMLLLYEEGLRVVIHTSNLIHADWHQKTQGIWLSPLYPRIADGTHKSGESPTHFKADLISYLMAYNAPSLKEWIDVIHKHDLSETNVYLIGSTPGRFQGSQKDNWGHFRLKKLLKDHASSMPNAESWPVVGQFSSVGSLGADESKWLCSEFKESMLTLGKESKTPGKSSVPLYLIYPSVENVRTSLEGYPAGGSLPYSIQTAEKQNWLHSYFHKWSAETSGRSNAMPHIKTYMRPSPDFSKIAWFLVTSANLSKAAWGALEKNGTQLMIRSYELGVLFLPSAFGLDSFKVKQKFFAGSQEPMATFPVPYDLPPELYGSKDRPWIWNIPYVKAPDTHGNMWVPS
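E. coli-derived human Tdp1, 1 nM final. Cpd preinc 15 min RT; substrate 15 nM final, 5 min RT; AS bead mix 10 ug/ml final, 10 min RT. Signal loss = tyrosine-FITC cleavage. No-enzyme wells = max signal.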
DT40 TDP1 CPT = DT40-hTDP1 cell growth loss with CPT | chicken DT40 Tdp1-/-;hTDP1 cells + 20 nM CPT, ATP luminescence, 48 h | Potency, µM (top dose mostly 46.2 µM), without a hit: at the highest dose activity change, negative = growth inhibition, hits mostly inhibitors | actives 12% (n = 420,000) | AID 686979; also: potency is read from the fitted curve at half-maximal effect; nearly all actives have a fitted effect of over 55% in size
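Chicken DT40 Tdp1-/- cells stably complemented with human TDP1 were seeded at 400 cells/well in medium containing 20 nM camptothecin, exposed to pin-transferred compounds, and grown at 37 °C for at least 48 hr. Viability was read as ATP luminescence.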
IL-1B inflam inh = inflammasome signaling inhibition, IL-1 beta readout | activity change, % at 57.5 µM | THP-1 LPS/ATP IL-1B secretion, AlphaLISA, 16 h; stronger effect = lower value | actives 4.7% (n = 360,000); in the data active = activity change below about -50%; inconclusive = mostly about -30% to -49%
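THP-1 cells pretreated 1 hr with compounds (up to 57.5 uM final), then stimulated with LPS (250 ng/mL final) plus ATP (1.25 mM final); secreted IL-1B measured by AlphaLISA after 16 hr, decreased signal indicating inhibition.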
CtBP-E1A inh = inhibitors of CtBP/E1A interaction; activity change, % (no concentration beside the values); actives 0.49% (n = 340,000); AlphaScreen GST-E1A/His-CtBP binding, 1536-well; stronger effect = lower value; in the data active = activity change below about -65%; inconclusive = mostly about -30% to -63%
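GST-E1A and His-tagged CtBP (125 nM each as 5X stock) were preincubated with pin-transferred compound for 2 h at 37 °C in the dark, then glutathione donor and nickel acceptor beads were added for 1 h before AlphaScreen reading.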
* marks the source's active call; other numbers are inactive results; i = inactive; ? = inconclusive; . = no result given; ! = not active in a repeat; [ ] = remark or other dose. Unless noted, calls follow the shape of the dose curve; as a rule, active = well fitted curve in the direction sought with a large enough effect; inconclusive = small, poorly fitted or top-dose-only effect, or another doubt; inactive = no such curve, though single readings can be large; an effect the other way counts as inactive or inconclusive. % is scaled to controls: 0 for no effect and ±100 for the full control effect.

SMILES	DT40 TDP1 no CPT	Six1-Eya2 blk	TDP1 block	DT40 TDP1 CPT	IL-1B inflam inh	CtBP-E1A inh
CCOc1ccc(-n2c(/C=C/c3ccccc3)nc3ccccc3c2=O)cc1	?	.	2.6%	?	.	.
CCn1cc(C(=O)c2ccccc2)c2ccccc21	-4.9%	3.3	0.5%	-3.3%	-3.9	4.5
CCCCN1CC(=O)N2[C@H]3c4cc(C)ccc4OC[C@@H]3[C@H](c3ccccc3)[C@]2(C)C1=O	?	-4.6	1.5%	?	-5.5	1.6
CCCOc1ccc(C(=O)NC(=S)N2C[C@H]3C[C@H](C2)c2cccc(=O)n2C3)cc1	-7.1%	1.0	.	0.9%	7.6	6.3
O=C1NCCOC(=O)[C@@H](Cc2ccc(F)cc2)CC/C=C/C[C@H]1CC(=O)N(CCO)Cc1ccccc1	?	-2.3	1.5%	20.6µM*	-0.1	1.7
CCN1C(=O)NC(=O)/C(=C/c2cc(C)n(-c3sc(C)c(C)c3C#N)c2C)C1=O	?	-19.8	8.2%	?	-22.4	?
CC1CN(c2ccccn2)C(C)CN1C(=O)C(O)(c1ccccc1)c1ccccc1 (centres undefined)	23.1µM*	-4.9	.	29.1µM*	4.3	3.2
CN(C(=O)COC(=O)c1cn(C)c2ccccc12)C1CCCCC1	-3.7%	3.0	-0.1%	-23.6%	-50.4*	3.2
Cc1ccc2nc(-c3ccc(CN4CCC(n5c(=O)[nH]c6ccccc65)CC4)cc3)c(-c3ccccc3)nc2c1	11.6µM*	-23.7	.	8.2µM*	-73.9*	-4.0
c1ccc2c(c1)[IH]c1ccccc1-2	0.0517µM*	-2.1	.	0.0517µM*	-93.7*	-27.3
O=P(N1CCCCCC1)(N1CCCCCC1)N1CC1	-14.5%	4.5	.	?	1.6	9.9
CC(=O)c1ccc(Oc2ccc(C(=O)c3ccc(C)c(C)c3)cc2[N+](=O)[O-])cc1	2.31µM*	-3.3	4.2%	8.2µM*	-5.0	-1.6
CCNC(C)Cc1cccc(C(F)(F)F)c1 (centres undefined)	-15.0%	.	2.1%	1.7%	.	.
O=C(C1CCN(S(=O)(=O)c2ccc(Br)s2)CC1)N1CCN(c2cccc(C(F)(F)F)c2)CC1	6.51µM*	.	2.5%	23.1µM*	.	.
CCCCCCCCCCCCCCCC[n+]1ccccc1	0.326µM*	34.4	2.9%	0.651µM*	-91.8*!	24.1
O=C(Nc1ccccc1)c1cc([N+](=O)[O-])ccc1N1CCNCC1	-0.9%	-0.3	2.7%	-25.3%	27.0	3.0
N#Cc1ncc(N=Cc2ccc(N(CCCl)CCCl)cc2)s1	11.6µM*	4.2	.	10.3µM*	2.1	9.3
COc1ccc(/C=C2/C(=O)N(Cc3ccco3)C(=O)N(C(C)C)C2=O)cc1	-6.1%	0.3	-12.8%	-1.9%	9.5	.
O=c1[nH]c(=S)n(-c2ccccc2)c(O)c1/C=N/N1CCCCC1c1cccnc1 (centres undefined)	-5.8%	-3.2	5.8%	11.0%	49.5	4.2
Cc1cccnc1-n1c(-c2ccco2)nc2ccccc2c1=O	?	-2.4	6.9%	-27.8%	21.0	-2.9
O=C1C=Cc2ccccc2C1=O	.	.	-11.0%	.	.	.
NCCc1cc(O)c(O)cc1O	3.66µM*	?	0.251µM*	5.17µM*	-24.1	-5.6
NC(CC(=O)O)C1CCCCC1 (centres undefined)	.	.	0.0%	.	.	.
S=C(NCCc1ccccc1)N1Cc2cc(Br)ccc2-n2nncc2C1	?	5.5	.	?	-23.0	0.7
Cc1ccccc1-c1nc(CS(=O)CC(=O)N2CCN(c3cc(Cl)ccc3C)CC2)c(C)o1 (centres undefined)	13µM*	.	10.4%	16.4µM*	.	.
SMILES	DT40 TDP1 no CPT	Six1-Eya2 blk	TDP1 block	DT40 TDP1 CPT	IL-1B inflam inh	CtBP-E1A inh
CCOC(=O)C1(c2ccccc2)CCCN(C)CC1 (centres undefined)	-6.3%	.	.	-25.3%	.	.
FC(F)(F)c1cccc(C2=CCN(CCc3ccc4ccccc4c3)CC2)c1	-47.6%	.	8.9%	-18.0%	.	.
COc1cc(OC)c(OC)cc1CN1CCN(C(=O)COc2ccc3ccccc3c2)CC1	25.9µM*	-18.7	1.2%	?	?	-18.5
c1ccc2oc(N3CCNCC3)nc2c1	-3.0%	-8.7	2.0%	-10.7%	-7.2	1.9
OC(c1ccc(F)cc1)(c1ccc(F)cc1)[C@@H]1CCCN1	16.4µM*	7.0	2.9%	?	-26.6	-1.8
CC(=O)OC[C@]12CCC(C)=C[C@H]1O[C@@H]1[C@H](O)[C@@H](OC(C)=O)[C@@]2(C)[C@]12CO2	0.0164µM*	4.9	.	0.0206µM*	-105.7*	-24.3
CC1(C)S[C@H]2[C@@H](N)C(=O)N2[C@H]1C(=O)O	-14.2%	.	16.1%[56.1 µM]	-0.2%	.	.
C[C@]12CC(=O)CC1CCC1C2CC[C@@]2(C)C1CC[C@@H]2O (some centres undefined)	-28.2%	-5.5	1.3%	-23.7%	-18.8	-13.5
Cc1cc(/C=C2\C(=O)NC(=O)N(c3ccc(Cl)cc3)C2=O)c(C)n1-c1cccc(C(=O)O)c1	15.1%	-22.0	.	6.1%	1.1	-10.7
NC(=O)CN1CCCC1=O	2.91µM*!	-4.4	8.5%[56.1 µM]	-9.4%[21.1 µM]	-23.1	-22.9
O=C1NC(=O)N(c2ccccc2)C(=O)/C1=C/c1ccoc1	-20.7%	-14.5	-10.1%	?	19.9	0.2
CC(=O)N1CCN(c2ccc(OCC3CO[C@@](Cn4ccnc4)(c4ccc(Cl)cc4Cl)O3)cc2)CC1 (some centres undefined)	6.51µM*	.	17.5%[56.1 µM]	7.31µM*	.	.
CC(C(=O)c1ccc(Cl)cc1Cl)n1cncn1 (centres undefined)	3.2%	6.3	.	2.2%	11.9	.
Cc1cc(C)c2c(ccc3cccc[n+]32)c1	20.6µM*	-18.7	.	?	-60.7*	-3.0
CC(=NCc1cccnc1)c1c(O)n(-c2ccccc2)c(=O)[nH]c1=O	-0.1%	0.0	7.6%	-10.8%	-2.5	3.2
COc1cc(C(c2c(C)[nH]n(-c3ccccc3)c2=O)c2c(C)[nH]n(-c3ccccc3)c2=O)cc(OC)c1OC	?	-23.3	2.9%	-25.8%	-78.1*	0.6
CC(C)C[C@H]1CNC(=S)N1CC1CCN(CC2CCC(C(C)(C)C)CC2)CC1 (some centres undefined)	16.4µM*	-0.6	.	16.4µM*	-21.8	?
CC(=O)OC[C@]12C[C@H](OC(=O)CC(C)C)C(C)=C[C@H]1O[C@H]1[C@H](O)[C@@H](OC(C)=O)[C@@]2(C)[C@]12CO2	0.0092µM*	.	2.5%	0.0116µM*	.	.
CCN(c1cccc(C)c1)S(=O)(=O)c1ccc2c(c1)oc(=O)n2C	?	-0.4	.	3.3%	20.2	3.1
